Screens deposited in PubChem by several laboratories.
An excerpt weighted towards active compounds, which were near 4.5% of everything screened.
Beta apoptosis: beta cell apoptosis inhibition | INS-1E cytokine-induced death, ATP luminescence, 48 h; percent of positive-control rescue, neutral wells zero | protection from apoptosis, % (no concentration beside the values) | 300,000 tested, 0.8% active | AID 435005;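 active = Every replicate reaches about 75%, or at least half do and their mean reaches it too, limit read from the data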;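 also: 0% = cytokine-treated negative control wells and 100% = positive control rescue; higher means more ATP so stronger rescue from cytokine killing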
697 NFkB inh: inhibitors of the PMA/ionomycin-induced NF-kB reporter in 697 B cells; 697 B-cell NF-kB luciferase reporter, 16 h; inhibition, % at 4 µM; 330,000 tested, 0.33% active; in the data active = inhibition above about 35%
Jurkat NFkB inh: lowers PMA/ionomycin-induced NF-kB signal in Jurkat cells. PMA/ionomycin-induced NF-kB luciferase reporter, luminescence. AID 435003. inhibition, % at 4 µM. 330,000 tested, 0.53% active; in the data active = inhibition above about 50%
Gli-Sufu antag: blocks Gli-Sufu signaling in a luciferase reporter. 340,000 tested, 0.74% active. Sufu-KO-LIGHT fibroblasts, Gli luciferase reporter luminescence. inhibition, % at 5 µM;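 active = inhibition above about 55%, limit read from the data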;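 also: 0% = DMSO-treated cells and 100% = wells with medium but no cells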
Mdm2 MdmX PPI: disrupts the human Mdm2-MdmX interaction; O15151+Q00987; SaOS-2 split-luciferase Mdm2/MdmX complementation, luminescence; inhibition, % at 8 µM; 330,000 tested, 3% active; AID 485346;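 active = inhibition of at least 50% at 8 µM in the primary screen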
Target sequence (O15151 whole entry, looked up): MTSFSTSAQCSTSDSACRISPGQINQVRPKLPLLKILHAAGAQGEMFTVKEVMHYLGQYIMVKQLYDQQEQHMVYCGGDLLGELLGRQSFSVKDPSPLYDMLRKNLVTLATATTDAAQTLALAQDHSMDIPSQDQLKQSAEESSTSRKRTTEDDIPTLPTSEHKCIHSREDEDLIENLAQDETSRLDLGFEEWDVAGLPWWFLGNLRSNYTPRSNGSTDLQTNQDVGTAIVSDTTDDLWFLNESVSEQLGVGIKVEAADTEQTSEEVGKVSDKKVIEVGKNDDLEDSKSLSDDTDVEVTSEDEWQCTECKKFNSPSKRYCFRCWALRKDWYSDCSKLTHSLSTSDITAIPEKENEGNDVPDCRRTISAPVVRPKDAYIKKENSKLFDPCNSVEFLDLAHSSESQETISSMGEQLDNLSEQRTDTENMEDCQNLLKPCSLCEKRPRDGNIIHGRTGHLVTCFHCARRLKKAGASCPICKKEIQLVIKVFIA
Target sequence (Q00987 whole entry, looked up): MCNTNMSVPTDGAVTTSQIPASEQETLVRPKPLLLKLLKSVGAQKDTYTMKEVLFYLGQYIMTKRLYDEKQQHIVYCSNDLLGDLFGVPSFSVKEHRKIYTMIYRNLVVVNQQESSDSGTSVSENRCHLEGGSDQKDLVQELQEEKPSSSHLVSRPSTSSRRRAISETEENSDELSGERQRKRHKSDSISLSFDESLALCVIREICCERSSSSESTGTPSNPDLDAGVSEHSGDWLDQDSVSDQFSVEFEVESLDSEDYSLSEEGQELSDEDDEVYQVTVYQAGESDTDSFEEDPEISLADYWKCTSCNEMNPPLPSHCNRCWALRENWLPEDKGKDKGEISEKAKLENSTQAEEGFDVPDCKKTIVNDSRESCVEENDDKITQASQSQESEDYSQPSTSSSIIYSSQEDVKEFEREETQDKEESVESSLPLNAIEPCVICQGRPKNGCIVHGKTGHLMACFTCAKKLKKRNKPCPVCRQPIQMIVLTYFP
CSC inhib: blocks cancer stem cells | cancer stem cell-like cells viability, luminescence | 300,000 tested, 1.1% active | inhibition, % at 7.5 µM; in the data active = inhibition above about 75%; tested in HMLE shEcad cells
Mdm2 MdmX conf: human Mdm2/MdmX binding inhibition, confirmed; luminescent assay; shares compounds with Mdm2 MdmX PPI; 10,000 tested, 55% active; inhibition, % at 8 µM; AID 489028; in the data active = inhibition above about 40%
FLuc counter: full-length luciferase inhibition in Mdm2/MdmX counter-screen | shares compounds with Mdm2 MdmX PPI | SaOS-2 full-length luciferase counterscreen, luminescence | inhibition, % at 8 µM | 6,200 tested, 77% active | AID 504607;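 active = mean inhibition at 8 µM reaching about 37%, which flags the compound as non-specific, limit read from the data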;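 also: p53-null SaOS-2 cells with luciferase driven by a doxycycline-inducible promoter; compound on cells about two nights before reading with doxycycline added after day one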
The depositor's hits bear a star; nt = not tested or not shown.

SMILES	Beta apoptosis	697 NFkB inh	Jurkat NFkB inh	Gli-Sufu antag	Mdm2 MdmX PPI	CSC inhib	Mdm2 MdmX conf	others
CN(C)CCCN(C(=O)c1ccc(S(=O)(=O)N2CCc3ccccc3C2)cc1)c1nc2ccc(F)cc2s1	62	-57	16	-3	97*	91*	26
CC(C)Cn1c(SCC(=O)N(C)c2c(N)n(Cc3ccccc3)c(=O)[nH]c2=O)nc2ccccc21	-2	0	-5	0	15	-12	nt
Cc1ccc(NC(=O)c2oc3ccc(Br)cc3c2C)cc1S(=O)(=O)N1CCOCC1	nt	nt	nt	-2	nt	nt	nt
Cc1ccc(/C(=N\O)c2oc3c(C)c4oc(=O)cc(C)c4cc3c2C)cc1	12	-38	-8	5	74*	105*	30
N#CC1=C(N)C(C#N)(C#N)C(c2cccnc2)C2CC(c3ccccc3)CC=C12 (stereo not drawn)	-5	-26	0	3	62*	7	61*	FLuc counter=23
CC(=O)N1N=C(c2cccc([N+](=O)[O-])c2)OC1c1cccc(Br)c1 (stereo not drawn)	3	7	14	7	19	8	nt
COC(=O)N/N=C(\C)c1ccc(C)c([N+](=O)[O-])c1	-4	10	-2	-16	9	4	nt
C=CCc1cccc(/C=N/NC(=O)CNc2ccccc2OC)c1O	-3	10	21	-8	69*	34	55*	FLuc counter=28
COCCn1nnnc1C(C(C)C)N(Cc1cccnc1)Cc1ccccc1Cl (stereo not drawn)	-3	-110	-25	6	65*	7	4
O=C(NC(=S)NCc1cccnc1)c1cc(Br)ccc1Cl	-2	-12	4	-25	15	2	nt
COc1ccc(-c2ccc3c(c2)S(=O)(=O)c2cccc(C(=O)NC[C@@H]4CCCO4)c2C3=O)cc1OC	0	31	4	-4	35	-16	nt
Cc1cc(C)cc(N=c2c([N+](=O)[O-])nn(-c3ccc4c(c3)OCCO4)n2O)c1	-4	33	26	31	70*	31	65*	FLuc counter=45*
O=C(Nc1ccc(Cl)cc1)/C(=C/c1cccc(O)c1)c1nc2ccccc2s1	105*	-43	41	10	100*	-8	100*	FLuc counter=51*
O=C(c1ccco1)N1CCN(c2ccc(N3CCCCC3)nn2)CC1	nt	-7	-38	-35	-61	-6	nt
COCC(=O)O[C@]1(CCN(C)CCCc2nc3ccccc3[nH]2)CCc2cc(F)ccc2[C@@H]1C(C)C	31	1	1	7	93*	20	53*	FLuc counter=36*
CN(C)C(=O)CCc1ccc2c3c([nH]c2c1)[C@]1(CCC2CCCC2)[C@@H](C(=O)N2CCOCC2)C[C@H](CC(=O)NCc2cccc(C(F)(F)F)c2)C(=O)N1CC3	nt	25	nt	3	61*	nt	53*	FLuc counter=59*
CC1CN(C(=O)CCC(=O)N2CCN(c3cccc(C(F)(F)F)c3)CC2)c2ccccc2O1 (stereo not drawn)	9	2	13	8	25	21	nt
Cc1cnc(C(=O)OCc2nc3ccsc3c(=O)[nH]2)cn1	-3	5	-4	-6	11	nt	nt
Cc1ccc(-c2nc3cccnc3s2)cc1NC(=O)c1ccco1	7	-74	-66	-40	-20	-3	nt
CN(Cc1ccccc1)C(=O)c1ccc(NC(=O)C2CCN(C(=O)OC(C)(C)C)CC2)cc1	4	-76	8	45	76*	12	59*	FLuc counter=32
C=CCN=C1N[C@@H](c2cccc(C(F)(F)F)c2)C(C(=O)OC)=C(C)N1CC	-7	-6	2	-4	15	9	nt
O=C(Nc1cccnc1)c1ccc([N+](=O)[O-])s1	78*	3	37	12	52*	13	25
CCC(=O)NCc1cc(-c2nn(C)c(=O)c3ccccc23)ccc1C	-5	5	-3	13	26	-5	nt
COc1ccccc1-n1nnnc1SC(C)C(=O)NC1CCCC1 (stereo not drawn)	2	13	10	-9	3	-4	nt
Cc1ccc(Cl)cc1N1CCN(Cc2nc3c(c(=O)[nH]c(=O)n3C)n2Cc2ccccc2F)CC1	-16	4	9	17	51*	118*	35	FLuc counter=77*
SMILES	Beta apoptosis	697 NFkB inh	Jurkat NFkB inh	Gli-Sufu antag	Mdm2 MdmX PPI	CSC inhib	Mdm2 MdmX conf	others
CC(C)c1nnc(NC(=O)CCS(=O)(=O)c2nc(-c3cccs3)cc(C(F)(F)F)n2)s1	-4	-9	-3	46	95*	45	44*	FLuc counter=63*
NS(=O)(=O)c1ccc(CCNC(=O)COC(=O)C2COc3ccccc3O2)cc1 (stereo not drawn)	-1	9	1	-10	-12	-1	nt
O=C(N=C1SC2CS(=O)(=O)CC2N1c1ccc(Cl)cc1Cl)C1CC1 (stereo not drawn)	3	-8	3	-8	-2	-10	nt
O=C(Cc1ccsc1)Nc1ccccc1F	-5	5	-8	-1	10	nt	nt
CCOc1ccccc1Nc1cc2n(c(=O)n1)CCc1cc(OC)c(OC)cc1-2	26	18	11	15	29	-2	nt
O=C1CCCN1c1ccc(S(=O)(=O)Nc2ccc3c(c2)OCCO3)cc1	20	-68	37	12	68*	42	69*	FLuc counter=61*
CCN(CC(=O)Nc1ccccc1C(F)(F)F)C(=O)C1CSC2(C)CCC(=O)N12 (stereo not drawn)	-2	7	-1	-9	9	-14	nt
CCCn1c(NC(=O)c2ccc(Cl)c(S(=O)(=O)N3CCCC3)c2)nc2ccccc21	nt	-8	6	-2	81*	38	69*	FLuc counter=43*
CN1CC(=O)N(CC(=O)Nc2ccc(OCc3ccccc3)cc2)C1=O	5	-12	-5	-18	3	9	nt
O=C(/C=C/c1ccc(OC(F)F)cc1)Nc1cccc(S(=O)(=O)N2CCOCC2)c1	-2	-108	-3	0	36	-18	nt
COc1cc(NS(=O)(=O)c2ccc(NC(=O)/C=C/C(=O)O)cc2)nc(OC)n1	nt	9	-4	-9	9	0	nt
Nc1[nH]nc2nc(NCc3ccccc3)c3c(c12)CCN(Cc1ccccc1)C3	-18	-22	-2	-31	53*	20	20
CC1CCN(Cc2c(C(=O)N/N=C/c3cc(Cl)ccc3O)nnn2-c2nonc2N)CC1	88*	-36	23	80*	79*	nt	84*	FLuc counter=22
COc1ccc(C(=O)NCC(=O)Nc2ccc(-c3ccccc3)cc2)cc1	0	10	-1	-48	51*	9	68*	FLuc counter=62*
O=C(/C=C/c1ccc(OCCCF)cc1)Nc1ccnc(-c2ccncc2)n1	-12	-13	20	-11	62*	nt	24
CSc1nc(-c2ccc(C)cc2)nc(C(Cl)Cl)n1	6	-21	28	17	97*	72	95*	FLuc counter=40*
Cc1ccc(S(=O)(=O)c2cc3c(=O)n4cccc(C)c4nc3n(Cc3ccncc3)c2=N)cc1	-8	7	48	-22	53*	14	33
O=C(COc1ccc(S(=O)(=O)N2CCOCC2)cc1)NC1CCCCC1	-9	nt	nt	-7	nt	nt	nt
